PubChem BioAssay
The source made the active and inactive calls.

Key:
Albumin (Bos taurus) = Albumin (Bos taurus) (UniProt P02769); assay: bovine serum albumin binders on microarray, profiling panel, artefact control for SMM control protein annotation, biochemical, small-molecule microarray, Alexa647 label, 635/667 nm fluorescence (AID 1118); conditions: BSA-A647 binding, fluorescence 635 nm, higher = more signal;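 also: score merges 667 nm emission intensity and signal-to-noise per printed compound spot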
Sequence of Albumin (Bos taurus) (P02769 whole entry, looked up): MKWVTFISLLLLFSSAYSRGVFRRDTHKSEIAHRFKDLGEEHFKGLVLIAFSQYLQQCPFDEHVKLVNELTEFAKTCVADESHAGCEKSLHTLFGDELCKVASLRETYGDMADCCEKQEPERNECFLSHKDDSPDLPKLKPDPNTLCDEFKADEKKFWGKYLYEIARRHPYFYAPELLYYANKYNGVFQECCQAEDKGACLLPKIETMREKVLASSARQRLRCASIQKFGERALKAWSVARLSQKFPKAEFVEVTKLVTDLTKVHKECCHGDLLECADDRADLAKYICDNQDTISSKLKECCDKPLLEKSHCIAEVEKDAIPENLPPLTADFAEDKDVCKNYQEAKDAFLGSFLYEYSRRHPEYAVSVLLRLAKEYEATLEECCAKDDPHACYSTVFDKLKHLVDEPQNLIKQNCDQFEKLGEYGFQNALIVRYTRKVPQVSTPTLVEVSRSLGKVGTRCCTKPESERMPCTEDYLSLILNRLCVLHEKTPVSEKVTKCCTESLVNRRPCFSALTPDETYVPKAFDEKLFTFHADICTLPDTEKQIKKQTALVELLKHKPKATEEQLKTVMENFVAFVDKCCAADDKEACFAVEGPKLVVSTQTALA

[1] = small-molecule microarray binders of probe aXIP, primary screen, biochemical, NeuroSMM set, 635/667 nm fluorescence (AID 1119); conditions: higher = more signal, called active from +8 up or from −8 down;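 also: probe is the protein aXip251-270 applied at 1 µg/mL to compound-printed slides; binding of probe to printed compounds measured as 667 nm fluorescence plus signal to noise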
[2] = small-molecule binders of probe aNOTCH3, primary screen, biochemical, small-molecule microarray, 635/667 nm fluorescence (AID 1120); conditions: higher = more signal;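 also: probe is a biotin-tagged antibody raised against NOTCH3 rather than NOTCH3 protein; score merges spot fluorescence near 667 nm with spot signal to noise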
[3] = small-molecule binders of probe aNOTCH2, primary screen, biochemical, small-molecule microarray, 635/667 nm fluorescence (AID 1121); conditions: higher = more signal;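 also: score merges feature fluorescence read at 667 nm with its signal to noise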
[4] = biological target: Carbonic anhydrase 2 (Homo sapiens) (UniProt P00918); assay: CAII small-molecule binders, profiling panel, biochemical, small-molecule microarray, Alexa647-labelled CAII (AID 1122); conditions: CAII-A647 binding fluorescence, higher = more signal
[5] = COS7 lysate on small-molecule microarray, probe aHis, 635 nm (AID 1123); conditions: COS7 cell lysate, fluorescence, higher = more signal;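 also: z-score combines 667nm fluorescence intensity with signal-to-noise per printed compound spot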
[6] = compound binding in COS7 lysate, probe aLAP1, primary screen, cell lysate, small-molecule microarray (AID 1124); conditions: probe aLAP1, fluorescence, higher = more signal;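 also: lysate comes from COS7 cells expressing LAP1 and is applied at 0.3 µg/mL; score merges spot fluorescence near 667 nm with signal-to-noise over triplicate slides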
Sam68 (KHDRBS1) = assay: Sam68 small-molecule binders, primary screen, biochemical, small-molecule microarray, 635 nm fluorescence (AID 1125); conditions: small-molecule microarray binding, higher = more signal;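 also: score merges 667 nm channel intensity with signal to noise over triplicate slides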
[7] = test system: Chordin-like protein 2 (CHRDL2); assay: CHRDL2 small-molecule binders, primary screen, biochemical, small-molecule microarray, 635 nm fluorescence (AID 1126); conditions: small-molecule microarray binding, fluorescence 635 nm; higher = more signal;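 also: printed compound slides probed with Chrdl2 protein at 4 µg/mL for 1 h at 4 C; score merges 667 nm emission intensity with signal to noise over three replicate slides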
[8] = biological target: Concanavalin-A (Canavalia ensiformis) (UniProt P02866); assay: ConA small-molecule binders, primary screen, artefact control for SMM control protein annotation, biochemical, small-molecule microarray, Alexa647 label, 635 nm (AID 1127); conditions: ConA-A647 binding fluorescence, higher = more signal;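 also: z combines 667 nm emission intensity with signal-to-noise across three replicate slides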
Sequence of Concanavalin-A (Canavalia ensiformis) (P02866 whole entry, looked up): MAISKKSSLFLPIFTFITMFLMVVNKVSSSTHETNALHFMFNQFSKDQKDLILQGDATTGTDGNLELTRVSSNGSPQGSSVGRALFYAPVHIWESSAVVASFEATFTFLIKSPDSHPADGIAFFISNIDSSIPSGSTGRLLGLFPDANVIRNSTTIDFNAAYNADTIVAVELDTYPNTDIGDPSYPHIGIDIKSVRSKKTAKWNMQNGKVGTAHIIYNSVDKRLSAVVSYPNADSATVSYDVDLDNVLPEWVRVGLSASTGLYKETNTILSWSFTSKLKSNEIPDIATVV

[9] = anti-His antibody binders, primary screen, artefact control for SMM control protein annotation, biochemical, small-molecule microarray, 635 nm fluorescence (AID 1128); conditions: anti-His Alexa647 antibody binding, higher = more signal;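 also: score merges feature fluorescence with signal-to-noise for each printed compound spot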
[10] = test system: Human papillomavirus type 1a E7 protein (residues 1-88); assay: HPV1a E7 small-molecule binders, primary screen, biochemical, small-molecule microarray, residues 1-88, 635 nm (AID 1129); conditions: small-molecule microarray binding, fluorescence 635 nm; higher = more signal
[11] = biological target: Focal adhesion kinase 1 (Homo sapiens) (UniProt Q05397); assay: small-molecule microarray binders of FAK, primary screen, biochemical, 635/667 nm fluorescence, BSA, DTT (AID 1130); conditions: PTK2 binding, 635 nm fluorescence, higher = more signal;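 also: composite of spot emission at 667 nm and signal to noise over triplicate slides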
Sequence of Focal adhesion kinase 1 (Homo sapiens) (Q05397 whole entry, looked up): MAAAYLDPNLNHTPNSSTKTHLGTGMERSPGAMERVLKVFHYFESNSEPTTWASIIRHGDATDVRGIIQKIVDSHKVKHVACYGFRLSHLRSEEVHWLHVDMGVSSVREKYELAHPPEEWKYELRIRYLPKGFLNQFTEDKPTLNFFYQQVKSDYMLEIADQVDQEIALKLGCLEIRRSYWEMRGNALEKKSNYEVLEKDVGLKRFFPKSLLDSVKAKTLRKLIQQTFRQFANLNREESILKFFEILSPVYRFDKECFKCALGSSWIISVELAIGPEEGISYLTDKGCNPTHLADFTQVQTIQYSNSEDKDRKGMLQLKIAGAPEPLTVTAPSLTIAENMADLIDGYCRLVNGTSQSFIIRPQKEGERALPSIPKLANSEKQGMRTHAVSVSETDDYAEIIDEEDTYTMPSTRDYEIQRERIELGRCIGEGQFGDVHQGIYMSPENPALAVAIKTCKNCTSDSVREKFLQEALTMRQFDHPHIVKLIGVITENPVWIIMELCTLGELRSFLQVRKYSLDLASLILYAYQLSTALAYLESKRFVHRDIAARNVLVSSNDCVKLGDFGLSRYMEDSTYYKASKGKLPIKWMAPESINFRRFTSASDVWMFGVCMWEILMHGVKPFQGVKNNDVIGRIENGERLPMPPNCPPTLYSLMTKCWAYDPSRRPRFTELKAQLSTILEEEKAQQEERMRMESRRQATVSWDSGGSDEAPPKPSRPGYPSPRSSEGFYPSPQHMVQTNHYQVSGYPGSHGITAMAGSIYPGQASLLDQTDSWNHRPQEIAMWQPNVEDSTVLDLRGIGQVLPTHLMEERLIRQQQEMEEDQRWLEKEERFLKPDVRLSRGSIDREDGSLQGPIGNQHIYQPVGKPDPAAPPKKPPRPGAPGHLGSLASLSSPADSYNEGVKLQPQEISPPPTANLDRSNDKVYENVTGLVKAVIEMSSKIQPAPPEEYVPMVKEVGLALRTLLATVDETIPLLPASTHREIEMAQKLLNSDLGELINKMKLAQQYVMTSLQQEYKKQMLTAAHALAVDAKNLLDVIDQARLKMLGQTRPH

[12] = test system: Fibrinogen (Alexa647-labelled); assay: fibrinogen binders on compound microarrays, profiling panel, artefact control for SMM control-protein annotation, biochemical, small-molecule microarray, 635/667 nm fluorescence (AID 1131); conditions: fibrinogen-A647 binding fluorescence, higher = more signal;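 also: z-score merges 667 nm fluorescence with per-spot signal-to-noise over triplicate slides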
[13] = biological target: Follistatin (Homo sapiens) (UniProt P19883); assay: follistatin binders on small-molecule microarrays, primary screen, biochemical, small-molecule microarray, 635/667 nm fluorescence (AID 1132); conditions: FST binding, 635 nm fluorescence, higher = more signal
Sequence of Follistatin (Homo sapiens) (P19883 whole entry, looked up): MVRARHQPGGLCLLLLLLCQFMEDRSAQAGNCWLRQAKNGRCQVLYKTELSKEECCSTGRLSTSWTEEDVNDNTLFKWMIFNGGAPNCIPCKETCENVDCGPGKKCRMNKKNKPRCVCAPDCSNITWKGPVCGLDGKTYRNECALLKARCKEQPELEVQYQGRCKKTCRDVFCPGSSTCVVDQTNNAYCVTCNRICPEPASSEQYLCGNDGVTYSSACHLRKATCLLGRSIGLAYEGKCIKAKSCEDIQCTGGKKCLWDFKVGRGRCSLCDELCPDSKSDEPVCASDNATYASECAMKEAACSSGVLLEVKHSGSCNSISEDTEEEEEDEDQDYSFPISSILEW

[14] = biological target: Fibroblast growth factor 2 (Homo sapiens) (UniProt P09038); assay: FGF2 binders on small-molecule microarrays, primary screen, biochemical, small-molecule microarray, 635/667 nm fluorescence (AID 1133); conditions: small-molecule microarray binding, FGF2, fluorescence 635/667; higher = more signal
Sequence of Fibroblast growth factor 2 (Homo sapiens) (P09038 whole entry, looked up): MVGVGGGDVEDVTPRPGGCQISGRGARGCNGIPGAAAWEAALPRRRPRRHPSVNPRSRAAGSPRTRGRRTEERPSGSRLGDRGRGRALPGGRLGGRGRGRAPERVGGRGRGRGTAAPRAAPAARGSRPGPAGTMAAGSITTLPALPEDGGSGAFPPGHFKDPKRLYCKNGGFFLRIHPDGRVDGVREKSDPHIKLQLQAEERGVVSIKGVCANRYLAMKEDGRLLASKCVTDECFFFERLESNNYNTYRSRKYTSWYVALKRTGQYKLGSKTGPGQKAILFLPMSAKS

[15] = mitochondrial membrane potential change in A549 cells, profiling panel, cell-based, JC-1 fluorescence, basal, 24 h, 100 nL (AID 1138); conditions: higher = more signal;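 also: A549 lung adenocarcinoma cells under basal conditions with no added stimulus; test concentration not given here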
Lefty1 = Lefty1 binders on small-molecule microarrays, primary screen, biochemical, small-molecule microarray, 635/667 nm fluorescence (AID 1139); conditions: small-molecule microarray binding, fluorescence 635/667; higher = more signal
[16] = test system: wheat germ agglutinin (Triticum aestivum), Alexa647-labelled; assay: wheat germ agglutinin binders on compound microarrays, profiling panel, artefact control for SMM control-protein annotation, biochemical, small-molecule microarray, 635/667 nm fluorescence (AID 1140); conditions: WGA-A647 binding, 635 nm fluorescence, higher = more signal;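 also: score merges 667 nm feature emission with signal to noise over triplicate slides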
[17] = biological target: Luciferin 4-monooxygenase (Photinus pyralis) (UniProt P08659); assay: firefly luciferase enzyme inhibitors, primary screen, biochemical, luminescence, purified enzyme, 2006 set (AID 1141); conditions: SteadyGlo luminescence, 30 min, higher = more signal, called active from +8 up or from −8 down;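 also: cell-free assay with purified firefly luciferase at 100 ng per well in PBS; test concentration not given here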
Sequence of Luciferin 4-monooxygenase (Photinus pyralis) (P08659 whole entry, looked up): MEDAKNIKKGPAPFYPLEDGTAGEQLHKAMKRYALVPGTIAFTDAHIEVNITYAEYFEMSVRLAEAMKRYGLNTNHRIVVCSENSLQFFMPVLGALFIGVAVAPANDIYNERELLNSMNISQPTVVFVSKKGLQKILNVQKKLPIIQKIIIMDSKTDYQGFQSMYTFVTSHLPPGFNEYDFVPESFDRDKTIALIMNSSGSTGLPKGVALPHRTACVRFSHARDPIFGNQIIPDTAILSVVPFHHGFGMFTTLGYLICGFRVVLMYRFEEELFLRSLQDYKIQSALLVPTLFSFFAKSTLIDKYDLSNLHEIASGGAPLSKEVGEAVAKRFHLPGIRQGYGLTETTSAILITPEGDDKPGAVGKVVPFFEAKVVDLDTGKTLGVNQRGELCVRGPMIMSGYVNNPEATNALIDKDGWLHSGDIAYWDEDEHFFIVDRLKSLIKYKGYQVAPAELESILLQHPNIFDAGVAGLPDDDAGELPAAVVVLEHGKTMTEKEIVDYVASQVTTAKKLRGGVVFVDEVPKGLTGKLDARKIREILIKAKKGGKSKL

SMILES | composite z-score (Albumin (Bos taurus)) | composite Z-score [1] | composite z-score [2] | composite z-score [3] | composite z-score [4] | composite z-score [5] | composite z-score [6] | composite z-score (Sam68 (KHDRBS1)) | composite z-score [7] | composite z-score [8] | composite z-score [9] | composite z-score [10] | composite z-score [11] | composite z-score [12] | composite z-score [13] | composite z-score [14] | z-score [15] | composite z-score (Lefty1) | composite z-score [16] | z-score [17]
COc1ccc([Si](C)(C)[C@H]2[C@H](CCO)O[C@@]3(C(=O)N(Cc4ccc(NC(=O)[C@H](C)O)cc4)c4ccccc43)[C@@H]2C)cc1 | 0.494 | 0.515 (inactive) | 0.0643 | -0.164 | 0.488 | 1.9 | 0.0861 | 1.32 | 0.101 | 0.897 | 1.4 | 1.23 | 0.382 | 0.68 | 0.728 | 0.634 | -1.45 | 0.568 | 0.355 | -0.234 (inactive)
CCC(CC)C(O)C1C=CC2C(=O)N(c3ccccc3)C(=O)C2N1Nc1ccccc1F (stereo not given) | 0.86 | 0.204 (inactive) | 0.188 | 0.001 | 0.604 | 1.83 | 0.261 | 0.865 | 0.118 | 0.949 | 1.62 | 1.16 | 0.869 | 0.94 | 0.337 | -0.557 | -0.231 | 0.128 | 0.416 | 0.211 (inactive)
COc1ccc(NN2C(C(O)c3ccc(I)cc3)C=CC3C(=O)N(C4CCCCC4)C(=O)C32)cc1 (stereo not given) | 0.843 | 0.84 (inactive) | 0.394 | -0.075 | 0.444 | 1.53 | 0.444 | 1.32 | -0.195 | 1.1 | 0.698 | 1.23 | -0.0558 | 0.951 | 1.3 | 0.366 | 0.119 | 0.946 | 1.22 | 1.29 (inactive)
COC(=O)C(CC#Cc1ccc2c(c1)[C@]1(C(=O)N2)[C@H](C(=O)NC[C@H](O)c2ccccc2)[C@H]2C(=O)O[C@H](c3ccccc3)[C@H](c3ccccc3)N2[C@@H]1c1ccccc1OCCO)C(=O)OC | -0.119 | -0.154 (inactive) | 0.0779 | -0.115 | 0.376 | 2.14 | 0.298 | 1.25 | 0.557 | 1.01 | 2.68 | 1.23 | 0.289 | 0.478 | 1.25 | 1.56 | -0.693 | 0.221 | 1.09 | 0.742 (inactive)
CC(C)(C)N1CC=CC23O[C@@H]4/C=C\CCCOC(=O)C4[C@H]2C(=O)N(CCCO)[C@@H]3C1=O (stereo not given in full) | 0.706 | -0.191 (inactive) | 0.134 | -0.0846 | 0.866 | 0.644 | 0.818 | -0.446 | -1.44 | -1.02 | 0.343 | -0.849 | -0.572 | -2.06 | -0.768 | -0.811 | -0.534 | -0.538 | -1.38 | 0.552 (inactive)
COc1ccccc1CN1C(=O)c2ccccc2[C@](Cc2ccccc2I)(C(=O)NCC(C)C)[C@@H]1c1ccc(CO)cc1 | -0.133 | 0.688 (inactive) | -0.0693 | -0.0241 | 0.542 | 1.97 | 0.675 | 0.781 | -0.483 | 0.792 | -0.718 | 0.654 | -0.299 | 0.378 | 1.05 | 0.133 | 2.54 | -0.803 | 0.0043 | -1.22 (inactive)
COc1cc(OC)c(C(O)C2C=CC3C(=O)N(c4ccccc4)C(=O)C3N2Nc2ccc(C(C)C)cc2)cc1Br (stereo not given) | 0.971 | -0.382 (inactive) | 0.274 | 0.236 | 0.426 | 2.76 | 0.231 | 1.28 | 0.1 | 1.07 | -0.0881 | 1.21 | 0.441 | 0.885 | 0.806 | 0.0421 | 0.568 | -0.112 | 1.2 | -1.71 (inactive)
C=C(/C(=C/C[C@@H](OC(C)=O)c1cccc(OCCO)c1)c1cnc2ccccc2c1)C(C)C | 0.286 | 0.19 (inactive) | -0.0787 | -0.124 | 0.803 | 1.26 | -0.149 | 0.869 | 1.38 | 0.629 | 0.607 | 0.472 | 0.138 | -0.31 | 1.5 | 1.68 | 0.41 | 1.55 | 1.07 | -0.614 (inactive)
CC(C)(C)N1CC=CC23O[C@@H]4C=CCCOC(=O)C4[C@H]2C(=O)N(CCCCCCO)[C@@H]3C1=O (stereo not given in full) | -0.188 | -0.192 (inactive) | -0.0716 | -0.124 | 0.834 | -0.0431 | 0.0582 | 0.28 | -1.29 | -0.202 | 0.129 | 0.11 | -0.385 | -0.959 | -0.327 | -1.16 | 0.223 | -0.0747 | -1.2 | -0.876 (inactive)
C=C(COC)C(=O)CC[C@@H](OC(C)=O)c1ccccc1OCCO | -0.145 | -0.975 (inactive) | 0.183 | -0.15 | 0.675 | -0.762 | 0.583 | 0.789 | -0.0113 | -0.0386 | 0.456 | 0.318 | -0.517 | -0.698 | 1.15 | 1.09 | 0.356 | 0.791 | 0.523 | -2.79 (inactive)
C[N+](C)(C)CCCC[C@@H]1NC(=O)[C@H]2C[C@@H](C(=O)NCCCCCNC(=O)CS)[C@@H](c3cccc(OCCO)c3)N2C1=O | 0.479 | 0.518 (inactive) | -0.0881 | -0.115 | 0.69 | 1.63 | 0.985 | 0.165 | 0.245 | 0.896 | 1.38 | 0.518 | 0.247 | 0.821 | 0.78 | 0.549 | 0.299 | -0.383 | 0.343 | -1.09 (inactive)
